Compounds with a hit are over-represented: about 5.7% of the library has one in this group of screens.
ClpP mod – qHTS Assay for Activators of ClpP; ATP-dependent Clp protease proteolytic subunit (Bacillus subtilis (strain 168)), P80244; purified B. subtilis ClpP, FRET peptide cleavage, 20 min; Potency, µM (highest dose often 57.5 µM), for inactives: top-dose activity change, negative = active; 340,000 tested, 1.9% active; AID 651965, 2013; active = well fitted falling curve with a large enough effect; inconclusive = small, poorly fitted or top-dose-only effect; inactive = no such curve, though single readings can be large or run the other way; also: potency is read from the fitted curve at half-maximal effect; the source files actives as falling curves though it sought activators and does not explain the sign; nearly all actives have a fitted effect of over 65% in size
Target sequence (P80244 whole entry, looked up): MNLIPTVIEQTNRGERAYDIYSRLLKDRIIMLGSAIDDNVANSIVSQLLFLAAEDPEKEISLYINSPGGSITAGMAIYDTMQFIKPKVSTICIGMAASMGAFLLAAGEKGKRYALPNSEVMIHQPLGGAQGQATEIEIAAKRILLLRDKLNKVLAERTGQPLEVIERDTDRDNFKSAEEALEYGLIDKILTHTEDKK
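FRET quenching reversal measured ClpP activation: 10 microg/mL B. subtilis ClpP at pH 8 with the FRET-FV decapeptide, read at 430 nm after 320 nm excitation. The 20-min minus 0-min signal was scaled between DMSO/no-enzyme wells and ADEP (5.8 microM final).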
GLP1R cytotox – cytotoxicity counter-screen for GLP-1 receptor inverse agonists. HEK293 cAMP-luciferase reporter cells, luminescence, 24 h. Potency, µM (titrated, usually from 38.3 µM), without a hit: at the highest dose activity change, negative = inhibition, most hits filed as inhibitors. 410,000 tested, 0.13% active. AID 624418;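 also: loss of luciferase light is scored as toxicity; potency is read from the fitted curve at half-maximal effect; % is scaled to controls: 0 for no effect and ±100 for the full control effect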
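Luminescence readout: signal drop marks cytotoxicity. Plated cells grew 12 h at 37 °C, 5% CO2, received 23 nL compound for 24 h, then got luciferase reagent, read after 12 min at RT.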
GLP1R inv ag – GLP-1 receptor (human) inverse agonism; P43220; HEK293 GLP-1R CRE-luciferase, luminescence, 24 h; GLP-1R form is constitutively active; Potency, µM (series often up to 38.3 µM), inactives show at the top dose activity change, negative = inhibition, hits mostly inhibitors; 410,000 tested, 1.6% active; also: potency is read from the fitted curve at half-maximal effect; % is scaled to controls: 0 for no effect and ±100 for the full control effect; nearly all actives have a fitted effect of over 55% in size
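Seeding at 200 cells/uL, 12 h culture, 24 hr compound treatment, then luciferase reagent and a luminescence read; cells are HEK293 stably expressing a constitutively active GLP-1R plus cAMP-responsive luciferase.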
DRD3 agonist – D3 dopamine receptor (human) agonism; P35462; D3R DiscoveRx beta-arrestin cells, luminescence, 90 min; max activation, %; 410,000 tested, 0.58% active; in the data active = max activation above about 30%; also: 0% is about no effect
Target sequence (P35462 whole entry, looked up): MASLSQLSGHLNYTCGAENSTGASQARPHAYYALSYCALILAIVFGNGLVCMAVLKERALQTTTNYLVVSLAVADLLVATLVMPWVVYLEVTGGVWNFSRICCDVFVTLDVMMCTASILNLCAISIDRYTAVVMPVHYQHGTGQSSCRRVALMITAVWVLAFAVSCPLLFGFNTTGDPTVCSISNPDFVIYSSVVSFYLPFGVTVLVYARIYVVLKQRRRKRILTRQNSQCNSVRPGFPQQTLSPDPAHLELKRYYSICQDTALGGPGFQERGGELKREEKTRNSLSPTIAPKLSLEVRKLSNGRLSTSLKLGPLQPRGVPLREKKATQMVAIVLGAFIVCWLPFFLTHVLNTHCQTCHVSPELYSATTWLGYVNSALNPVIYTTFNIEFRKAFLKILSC
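Agonist mode: compounds and dopamine controls were applied to plated cells for 90 min at 37 degrees C after an overnight attachment at 1500 cells/well. Luminescent read-out followed 30 - 60 minutes at room temperature with DiscoveRx detection reagent.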
D3 antag – blocks the human D3 dopamine receptor; 360,000 tested, 2.5% active; D3R cells, DiscoveRx beta-arrestin luminescence, antagonist mode; hits give low values; AID 652054; P35462; max response, negative = inhibition, %; in the data active = max response below about -50%; inconclusive = no clear call, values can overlap the other calls; also: % is scaled to controls: 0 for no effect and ±100 for the full control effect
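Cells plated overnight at 1500 cells/well, then exposed to library compounds with dopamine controls for 90 minutes at 37 degrees C. DiscoveRx reagent added for 30–60 minutes at room temperature; luminescence read, quantitative HTS format.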
GLP-1R agonist – GLP-1 receptor (human) agonism. 380,000 tested, 0.007% active. AID 624172. Potency, µM (top dose mostly 45.6 µM), for inactives: at the highest dose activation, actives largely listed as activators. P43220. HEK293 GLP-1R CRE-luciferase, luminescence, 4-6 h; cells express a hypersensitive GLP-1R form; also: potency is read from the fitted curve at half-maximal effect; % of control where 0% means no effect
An asterisk follows results filed as active. Unless noted, calls follow the shape of the dose curve; as a rule, active = well fitted curve in the direction sought with a large enough effect; inconclusive = small, poorly fitted or top-dose-only effect, or another doubt; inactive = no such curve, though single readings can be large; an effect the other way counts as inactive or inconclusive.

How did C=CCN(c1ccccc1)S(=O)(=O)c1cccc(C(=O)NC2CCN(Cc3ccccc3)CC2)c1 do in these assays?
ClpP mod: 0%; GLP1R cytotox: inconclusive; GLP1R inv ag: 13µM*; DRD3 agonist: -27; D3 antag: -79*; GLP-1R agonist: -1%

How did COc1ccc(-c2cc(C(F)(F)F)nc(N3CCN(C)CC3)n2)cc1 do in these assays?
ClpP mod: -14%; GLP1R cytotox: -33%; GLP1R inv ag: inconclusive; DRD3 agonist: 1; D3 antag: -66*; GLP-1R agonist: 6%

Results for O=C1c2ccccc2NC(c2ccc([N+](=O)[O-])cc2)N1O (stereo unspecified) ?
GLP1R cytotox: 3%; GLP1R inv ag: 10µM*; DRD3 agonist: 15; D3 antag: 0; GLP-1R agonist: 11%

How did CCN1CCN(c2csc3ccc(C)cc3c2=O)CC1 do in these assays?
ClpP mod: -11%; GLP1R cytotox: -2%; GLP1R inv ag: 7%; DRD3 agonist: 3

Results for CC12CCC(C)(c3nc4ccccc4nc31)C2(C)C ?
GLP1R cytotox: -7%; GLP1R inv ag: inconclusive; DRD3 agonist: 0; D3 antag: -1; GLP-1R agonist: 3%

What do the screens show for `CCOc1ccccc1CNC(=O)CCCc1cn(C)c2ccccc12`?
ClpP mod: -10%; GLP1R cytotox: 2%; GLP1R inv ag: inconclusive; DRD3 agonist: 2; D3 antag: 31; GLP-1R agonist: 7%

How did COc1ccc(Cl)cc1NC(=O)CN(C)C(=O)c1ccc(C)s1 do in these assays?
GLP1R cytotox: -9%; GLP1R inv ag: 5.6µM*; DRD3 agonist: 0; D3 antag: -5; GLP-1R agonist: 15%

What do the screens show for `COc1ccc(C)cc1S(=O)(=O)Nc1cc(Cl)ccc1Cl`?
ClpP mod: -1%; GLP1R cytotox: 11%; GLP1R inv ag: 8.9µM*; DRD3 agonist: 3; D3 antag: -6; GLP-1R agonist: -34%

Results for COc1ccc(C(CNC(=O)c2cc(S(=O)(=O)N3CCN(c4ccccc4)CC3)ccc2Cl)N(C)C)cc1 (stereo unspecified) ?
ClpP mod: -1%; GLP1R cytotox: -18%; GLP1R inv ag: 10µM*; DRD3 agonist: -2; D3 antag: -9; GLP-1R agonist: -2%

How did CC1CCN(C(=O)CSc2nc3c(c(=O)n2C)SCC3)CC1 do in these assays?
ClpP mod: 28µM*; GLP1R cytotox: 0%; GLP1R inv ag: 4%; DRD3 agonist: -20; D3 antag: 3; GLP-1R agonist: 6%

How did CN(CC(=O)O)c1ccc(/C=C2\C=Cc3ccccc32)cc1 do in these assays?
ClpP mod: 1%

What do the screens show for `COc1ccc(C(=O)N2CCC(C(=O)Nc3ccccc3Cl)CC2)cc1`?
ClpP mod: -1%; GLP1R cytotox: -17%; GLP1R inv ag: -2%; DRD3 agonist: 2

What do the screens show for `Cc1c(CCNC(=O)c2c(F)cccc2F)sc2nc(-c3ccc(F)cc3)nn12`?
ClpP mod: 1%; GLP1R cytotox: -12%; GLP1R inv ag: 1%; DRD3 agonist: -5

How did Cc1coc2cc3oc(=O)c(CCC(=O)NC4CC4)c(C)c3cc12 do in these assays?
ClpP mod: 5%; GLP1R cytotox: -5%; GLP1R inv ag: 5%; DRD3 agonist: 3; D3 antag: 6; GLP-1R agonist: 11%

Results for COc1cc(/C=C2\SC(=S)N(Nc3ccccc3)C2=O)ccc1O ?
ClpP mod: 28µM*; GLP1R cytotox: 10µM*; GLP1R inv ag: inconclusive; DRD3 agonist: -10; D3 antag: inconclusive; GLP-1R agonist: -1%

How did CC1(C(=O)NS(=O)(=O)c2cccc(C#N)c2)CCN1C(=O)CCC1CCCC1 (stereo unspecified) do in these assays?
ClpP mod: 1%; GLP1R cytotox: 0%; GLP1R inv ag: 4%; DRD3 agonist: 5; D3 antag: 23; GLP-1R agonist: -2%

Results for COc1ccc(Cn2c(SCc3ccc(C(=O)NCc4ccc(C)cc4)cc3)nc3cccnc32)cc1 ?
ClpP mod: 32µM*; GLP1R cytotox: -1%; GLP1R inv ag: 0%; DRD3 agonist: -8

What do the screens show for `CC1=C(C(=O)N2CCCCCC2)CC(CC(=O)NCC2CCCCC2)C(=O)N1Cc1ccc(F)cc1` (stereo unspecified)?
ClpP mod: 2%; GLP1R cytotox: 1%; GLP1R inv ag: -16%; DRD3 agonist: -8; D3 antag: -64*; GLP-1R agonist: -3%

Results for CSc1ccc(/C=N/n2c(Cc3ccc(Br)cc3)n[nH]c2=S)cc1 ?
ClpP mod: 4%; GLP1R cytotox: -7%; GLP1R inv ag: inconclusive; DRD3 agonist: -8; D3 antag: inconclusive; GLP-1R agonist: 13%

What do the screens show for `COc1ccc2oc(C(=O)OCC(=O)Nc3cc(S(=O)(=O)N4CCOCC4)ccc3OC)c(C)c2c1`?
ClpP mod: 10µM*; GLP1R cytotox: -7%; GLP1R inv ag: -2%; DRD3 agonist: -9; D3 antag: 0; GLP-1R agonist: -1%

What do the screens show for `CC(C)(c1ccccc1)c1ccc(OCCCNCCO)cc1`?
ClpP mod: 1%; GLP1R cytotox: inconclusive; GLP1R inv ag: inconclusive; DRD3 agonist: -3; D3 antag: -75*; GLP-1R agonist: -6%

How did COc1ccccc1C(=O)NCC(c1cccs1)N1CCc2ccccc21 (stereo unspecified) do in these assays?
ClpP mod: -5%; GLP1R cytotox: 0%; GLP1R inv ag: 10µM*; DRD3 agonist: -14; D3 antag: -53*; GLP-1R agonist: -4%

How did CC(C(=O)N1CCc2ccccc21)N1CCc2ccccc2C1 (stereo unspecified) do in these assays?
ClpP mod: -2%; GLP1R cytotox: 2%; GLP1R inv ag: 0%; DRD3 agonist: -7; D3 antag: -86*; GLP-1R agonist: 3%

Results for CCN1CCN(c2ncc3c(n2)CCN(Cc2ccc(OC(C)C)cc2)C3)CC1 ?
ClpP mod: -5%; GLP1R cytotox: -7%; GLP1R inv ag: 10µM*; DRD3 agonist: -21

How did CC1CCCCN1CCCNC(=O)c1sc2ncccc2c1-n1cccc1 (stereo unspecified) do in these assays?
ClpP mod: -2%; GLP1R cytotox: -5%; GLP1R inv ag: -13%; DRD3 agonist: -24

How did COc1ccc(CCNC(=O)c2cc(Sc3cccc(Cl)c3)nc3ccccc23)cc1OC do in these assays?
ClpP mod: -16%; GLP1R cytotox: -4%; GLP1R inv ag: inconclusive; DRD3 agonist: 18
